# Assay results reported in PubChem BioAssay (Tox21).
# Values without a mark were called inactive. Records with an inconclusive call do not appear. Entries that show only a call come without a potency. Calls of active or inactive are those of the source. The call rests on the fitted dose curve; in most records, active means well fitted curve in the direction sought with a large enough effect in the repeat runs; inconclusive means weak or mixed curves; inactive means no such curve, though single readings can be large; an effect the other way counts as inactive or inconclusive.
# Key:
# [1] = Caspase-3/7 induction in CHO-K1 cells by small molecules, qHTS assay (AID 1346980); further: nearly all actives have a fitted effect of over 15% in size
# How it was run: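 Wild-type cells were seeded at 1,500 per well and settled 5 hr at 37 C, 5% CO2, then exposed to DMSO-dissolved compounds for 17 hr. Caspase-Glo 3/7 reagent was added, and luminescence was read after 30min at room temperature.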
# [2] = target: Nuclear receptor subfamily 1 group I member 2 (Homo sapiens) (UniProt O75469); test: Human pregnane X receptor (PXR) small molecule agonists, qHTS assay (AID 1346982); further: nearly all actives have a fitted effect of over 35% in size; further: potency means the concentration at half of the fitted maximal effect
# Sequence of Nuclear receptor subfamily 1 group I member 2 (Homo sapiens) (O75469 whole entry, looked up): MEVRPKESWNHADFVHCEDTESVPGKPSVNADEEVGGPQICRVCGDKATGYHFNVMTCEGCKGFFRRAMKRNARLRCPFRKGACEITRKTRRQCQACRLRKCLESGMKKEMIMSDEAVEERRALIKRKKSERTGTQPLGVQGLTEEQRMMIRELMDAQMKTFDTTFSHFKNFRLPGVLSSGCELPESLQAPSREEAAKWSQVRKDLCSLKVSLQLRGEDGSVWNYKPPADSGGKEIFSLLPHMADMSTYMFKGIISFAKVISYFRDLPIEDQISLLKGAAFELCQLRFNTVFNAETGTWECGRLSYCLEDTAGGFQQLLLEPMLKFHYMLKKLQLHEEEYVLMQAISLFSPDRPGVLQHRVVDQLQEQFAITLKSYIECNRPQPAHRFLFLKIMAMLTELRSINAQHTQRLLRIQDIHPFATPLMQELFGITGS
# How it was run: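 Compound-induced hPXR transactivation of a CYP3A4 luciferase reporter was scored in HepG2 PXR-Luc cells over 24 hr at 37 C, 5% CO2, by luminescence.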
# [3] = target: Cytochrome P450 2D6 (Homo sapiens) (UniProt P10635); test: Cytochrome P450 Family 2 Subfamily D Member 6 (CYP2D6) small molecule antagonists: luciferase reporter qHTS assay (AID 1671196); further: nearly all actives have a fitted effect of over 50% in size; further: potency means the concentration at half of the fitted maximal effect; on activity change, negative = inhibition: series mostly up to about 120 µM
# Sequence of Cytochrome P450 2D6 (Homo sapiens) (P10635 whole entry, looked up): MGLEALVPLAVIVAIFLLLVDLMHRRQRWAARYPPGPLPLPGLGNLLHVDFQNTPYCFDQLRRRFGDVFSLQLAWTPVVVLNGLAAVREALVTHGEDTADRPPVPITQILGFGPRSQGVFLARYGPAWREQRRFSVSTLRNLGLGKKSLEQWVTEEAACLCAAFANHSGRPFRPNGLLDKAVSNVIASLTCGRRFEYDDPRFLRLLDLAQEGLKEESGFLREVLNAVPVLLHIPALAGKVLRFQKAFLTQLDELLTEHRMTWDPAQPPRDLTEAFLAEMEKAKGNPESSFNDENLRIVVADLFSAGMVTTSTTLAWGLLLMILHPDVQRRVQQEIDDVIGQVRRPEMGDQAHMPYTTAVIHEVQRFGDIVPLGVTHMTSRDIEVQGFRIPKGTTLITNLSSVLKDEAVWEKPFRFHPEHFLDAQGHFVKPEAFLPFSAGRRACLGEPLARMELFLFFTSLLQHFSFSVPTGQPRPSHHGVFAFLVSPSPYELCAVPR
# How it was run: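 Each well received CYP2D6 with its proluciferin substrate and chemical, sat 10 min, then got NADPH regeneration solution for 1 h at room temperature. Luminescence in RLU served as the activity measure.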
# [4] = target: Cytochrome P450 2C19 (Homo sapiens) (UniProt P33261); test: Cytochrome P450 Family 2 Subfamily C Member 19 (CYP2C19) small molecule antagonists: luciferase reporter qHTS assay (AID 1671197); further: nearly all actives have a fitted effect of over 65% in size; further: potency means the concentration at half of the fitted maximal effect; on activity change, negative = inhibition: series mostly up to about 120 µM
# Sequence of Cytochrome P450 2C19 (Homo sapiens) (P33261 whole entry, looked up): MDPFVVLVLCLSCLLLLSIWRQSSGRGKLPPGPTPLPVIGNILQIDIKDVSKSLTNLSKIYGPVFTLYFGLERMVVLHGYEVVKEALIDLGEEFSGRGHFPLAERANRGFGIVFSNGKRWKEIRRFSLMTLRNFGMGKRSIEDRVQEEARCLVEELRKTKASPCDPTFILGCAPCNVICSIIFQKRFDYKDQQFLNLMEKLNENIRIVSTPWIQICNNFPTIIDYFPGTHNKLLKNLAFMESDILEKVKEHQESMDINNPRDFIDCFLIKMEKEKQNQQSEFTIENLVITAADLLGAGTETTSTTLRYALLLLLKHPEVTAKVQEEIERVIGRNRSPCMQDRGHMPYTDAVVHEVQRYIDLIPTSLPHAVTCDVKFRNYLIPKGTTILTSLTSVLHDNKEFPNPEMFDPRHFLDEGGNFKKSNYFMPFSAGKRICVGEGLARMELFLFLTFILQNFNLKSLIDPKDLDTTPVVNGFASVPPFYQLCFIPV
# How it was run: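 Relative luminescence units recorded 20 min after the detection reagent stopped a 1 h, 37C CYP2C19 reaction on proluciferin substrate, which was started by NADPH regeneration following 10 min room-temperature compound preincubation; ketoconazole positive control.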
# [5] = target: Cytochrome P450 2C9 (Homo sapiens) (UniProt P11712); test: Cytochrome P450 Family 2 Subfamily C Member 9 (CYP2C9) small molecule antagonists: luciferase reporter qHTS assay (AID 1671198); further: nearly all actives have a fitted effect of over 50% in size; further: potency means the concentration at half of the fitted maximal effect; on activity change, negative = inhibition: series mostly up to about 120 µM
# Sequence of Cytochrome P450 2C9 (Homo sapiens) (P11712 whole entry, looked up): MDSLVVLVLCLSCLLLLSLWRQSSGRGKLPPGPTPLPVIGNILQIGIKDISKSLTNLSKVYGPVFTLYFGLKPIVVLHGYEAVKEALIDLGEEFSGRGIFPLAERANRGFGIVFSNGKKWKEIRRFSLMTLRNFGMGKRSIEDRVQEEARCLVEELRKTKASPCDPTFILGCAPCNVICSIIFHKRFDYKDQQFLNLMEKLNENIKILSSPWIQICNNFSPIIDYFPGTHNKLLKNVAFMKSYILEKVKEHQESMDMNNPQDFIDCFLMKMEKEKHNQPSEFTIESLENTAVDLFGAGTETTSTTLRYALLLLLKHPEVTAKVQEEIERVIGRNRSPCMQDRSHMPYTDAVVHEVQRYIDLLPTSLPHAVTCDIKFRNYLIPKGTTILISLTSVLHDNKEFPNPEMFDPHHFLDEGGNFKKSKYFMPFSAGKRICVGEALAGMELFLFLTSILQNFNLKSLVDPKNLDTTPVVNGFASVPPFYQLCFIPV
# How it was run: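 CYP2C9 activity was measured with a P450-Glo proluciferin substrate. Enzyme–substrate mix was held with compound for 10 min at room temperature, then NADPH regeneration solution was added for 1 h at 37C. Luciferin product was read as luminescence.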
# [6] = target: Cytochrome P450 1A2 (Homo sapiens) (UniProt P05177); test: Cytochrome P450 Family 1 Subfamily A Member 2 (CYP1A2) small molecule antagonists: luciferase reporter qHTS assay (AID 1671199); further: nearly all actives have a fitted effect of over 50% in size; further: potency means the concentration at half of the fitted maximal effect; on activity change, negative = inhibition: series mostly up to about 120 µM
# Sequence of Cytochrome P450 1A2 (Homo sapiens) (P05177 whole entry, looked up): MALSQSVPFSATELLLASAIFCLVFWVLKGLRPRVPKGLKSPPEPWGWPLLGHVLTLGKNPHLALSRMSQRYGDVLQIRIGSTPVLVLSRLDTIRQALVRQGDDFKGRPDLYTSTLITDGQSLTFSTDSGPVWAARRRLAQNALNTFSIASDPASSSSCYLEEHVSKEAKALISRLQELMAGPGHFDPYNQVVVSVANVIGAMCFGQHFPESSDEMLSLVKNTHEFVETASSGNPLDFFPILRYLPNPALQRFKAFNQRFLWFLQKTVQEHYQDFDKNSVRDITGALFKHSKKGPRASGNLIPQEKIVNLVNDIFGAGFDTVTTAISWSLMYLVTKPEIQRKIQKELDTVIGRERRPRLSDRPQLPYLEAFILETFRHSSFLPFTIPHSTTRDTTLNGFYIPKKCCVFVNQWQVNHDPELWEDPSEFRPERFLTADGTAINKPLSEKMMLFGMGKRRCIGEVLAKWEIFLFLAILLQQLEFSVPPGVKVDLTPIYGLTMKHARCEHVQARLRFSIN
# How it was run: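 Enzymatic CYP1A2 assay, human, luminescent: 10 min compound–enzyme–substrate preincubation, 1 h NADPH-dependent turnover, 20 min detection step, room temperature throughout. Reduced light indicates lower CYP1A2 activity.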
# [7] = target: Voltage-gated inwardly rectifying potassium channel KCNH2 (Homo sapiens) (UniProt Q12809); test: Human Ether-a-go-go-Related Gene (hERG) channel small molecule antagonists: fluorescence cell-based qHTS assay (AID 1671200);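 further: hERG-expressing U2OS cells given a thallium stimulus after FluxOR II dye loading; series mostly up to about 77 µM; nearly all actives have a fitted effect of over 50% in size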
# Sequence of Voltage-gated inwardly rectifying potassium channel KCNH2 (Homo sapiens) (Q12809 whole entry, looked up): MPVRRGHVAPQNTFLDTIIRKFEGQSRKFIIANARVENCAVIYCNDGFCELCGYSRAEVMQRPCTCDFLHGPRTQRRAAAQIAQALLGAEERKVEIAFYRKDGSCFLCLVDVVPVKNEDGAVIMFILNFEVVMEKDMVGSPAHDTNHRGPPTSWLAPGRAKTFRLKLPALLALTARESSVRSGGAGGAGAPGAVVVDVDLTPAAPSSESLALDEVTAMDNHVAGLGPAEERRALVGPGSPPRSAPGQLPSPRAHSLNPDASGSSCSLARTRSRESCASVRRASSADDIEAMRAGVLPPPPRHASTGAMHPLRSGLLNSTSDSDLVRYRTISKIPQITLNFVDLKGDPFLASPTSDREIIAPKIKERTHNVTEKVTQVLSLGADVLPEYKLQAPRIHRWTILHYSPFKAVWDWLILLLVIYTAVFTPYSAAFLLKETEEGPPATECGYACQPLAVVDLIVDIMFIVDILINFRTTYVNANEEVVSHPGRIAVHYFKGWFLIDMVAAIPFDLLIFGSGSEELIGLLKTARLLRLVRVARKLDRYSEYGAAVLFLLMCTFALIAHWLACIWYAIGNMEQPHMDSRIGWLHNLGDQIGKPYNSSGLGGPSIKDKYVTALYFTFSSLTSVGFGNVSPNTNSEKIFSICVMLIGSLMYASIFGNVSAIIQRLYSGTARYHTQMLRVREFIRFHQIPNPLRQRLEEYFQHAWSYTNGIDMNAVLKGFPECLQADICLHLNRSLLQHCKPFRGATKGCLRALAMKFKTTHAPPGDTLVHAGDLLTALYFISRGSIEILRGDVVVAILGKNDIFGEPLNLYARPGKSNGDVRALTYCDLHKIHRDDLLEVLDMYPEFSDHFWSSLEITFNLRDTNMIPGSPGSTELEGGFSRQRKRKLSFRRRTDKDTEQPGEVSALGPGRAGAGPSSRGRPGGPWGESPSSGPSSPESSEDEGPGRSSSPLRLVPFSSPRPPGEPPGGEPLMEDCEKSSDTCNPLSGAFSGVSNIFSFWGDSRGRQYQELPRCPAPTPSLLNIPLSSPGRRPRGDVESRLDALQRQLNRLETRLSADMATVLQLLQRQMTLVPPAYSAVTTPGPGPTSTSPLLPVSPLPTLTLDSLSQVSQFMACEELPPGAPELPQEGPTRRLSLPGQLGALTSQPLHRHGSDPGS
# How it was run: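 hERG-U2OS cells plated overnight at 37 C, loaded with FluxOR II dye 1 h at RT in dark; after 10 min, thallium stimulus added. Fluorescence (480/540 nm) read kinetically for 2 min at 1 s intervals.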
# [8] = target: Cytochrome P450 3A4 (Homo sapiens) (UniProt P08684); test: Cytochrome P450 Family 3 Subfamily A Member 4 (CYP3A4) small molecule antagonists: luciferase reporter qHTS assay (AID 1671201); further: nearly all actives have a fitted effect of over 50% in size; further: potency means the concentration at half of the fitted maximal effect; on activity change, negative = inhibition: series mostly up to about 120 µM
# Sequence of Cytochrome P450 3A4 (Homo sapiens) (P08684 whole entry, looked up): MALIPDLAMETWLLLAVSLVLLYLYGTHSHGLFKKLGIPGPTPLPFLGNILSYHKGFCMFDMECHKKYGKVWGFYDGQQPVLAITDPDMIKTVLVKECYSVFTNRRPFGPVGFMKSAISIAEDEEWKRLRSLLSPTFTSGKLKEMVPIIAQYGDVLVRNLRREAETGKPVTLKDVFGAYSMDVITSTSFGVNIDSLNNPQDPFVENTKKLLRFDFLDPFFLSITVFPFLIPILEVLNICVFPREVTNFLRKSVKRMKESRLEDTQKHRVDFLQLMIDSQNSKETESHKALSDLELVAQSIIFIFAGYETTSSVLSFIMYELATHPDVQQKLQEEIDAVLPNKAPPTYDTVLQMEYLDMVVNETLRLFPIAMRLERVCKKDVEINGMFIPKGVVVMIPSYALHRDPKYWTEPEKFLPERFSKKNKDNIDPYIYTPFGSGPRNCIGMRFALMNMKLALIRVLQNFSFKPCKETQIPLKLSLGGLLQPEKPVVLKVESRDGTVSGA
# How it was run: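 P450-Glo CYP3A4 luminescent assay: compounds preincubated 10 min at room temperature with enzyme and proluciferin substrate, NADPH regeneration added, 1 h room-temperature reaction, stopped with luciferin detection reagent; luminescence read after 20 min. Ketoconazole positive control.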
# [9] = Caspase-3/7 induction in HepG2 cells by small molecules, qHTS cell viability counter screen (AID 1346981); further: series mostly up to about 92 µM; nearly all actives have a fitted effect of over 30% in size
# How it was run: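 Viability determined by CellTiter-Fluor fluorescence in HepG2 wells also used for the luminescent Caspase-Glo 3/7 read. Compounds were present for 16 hr at 37 C, 5% CO2 before reagent addition.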
# [10] = target: Nuclear receptor subfamily 1 group I member 2 (Rattus norvegicus) (UniProt Q9R1A7); test: Rat pregnane X receptor (rPXR) activation by small molecules, qHTS assay (AID 1346983); conditions: rPXR luciferase reporter cells, One-Glo luminescence, 24 h; max activation: stronger effect = higher value; further: nearly all actives have a fitted effect of over 20% in size
# Sequence of Nuclear receptor subfamily 1 group I member 2 (Rattus norvegicus) (Q9R1A7 whole entry, looked up): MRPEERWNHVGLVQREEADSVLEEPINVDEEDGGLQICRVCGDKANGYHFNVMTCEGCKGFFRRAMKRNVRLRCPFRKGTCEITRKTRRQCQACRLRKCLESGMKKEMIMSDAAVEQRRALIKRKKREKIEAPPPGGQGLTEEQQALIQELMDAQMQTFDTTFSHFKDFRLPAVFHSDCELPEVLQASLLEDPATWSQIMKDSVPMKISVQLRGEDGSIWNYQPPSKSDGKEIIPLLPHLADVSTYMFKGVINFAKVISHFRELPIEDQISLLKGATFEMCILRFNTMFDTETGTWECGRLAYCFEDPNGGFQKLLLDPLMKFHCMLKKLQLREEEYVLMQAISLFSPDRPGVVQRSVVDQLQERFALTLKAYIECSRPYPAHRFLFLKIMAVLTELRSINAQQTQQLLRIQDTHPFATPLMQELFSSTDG
# How it was run: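 Cell-based rPXR luciferase reporter assay, 2,000 cells per well, rested 5hr at 37 C before compound addition in DMSO, then 24 hr at 37 C. One-Glo reagent was added and luminescence read after 30 min at room temperature.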
# [11] = target: Nuclear receptor subfamily 1 group I member 2 (Homo sapiens) (UniProt O75469); test: CYP3A4 induction through human pregnane X receptor (PXR) by small molecules, qHTS assay (AID 1346984); further: potency means the concentration at half of the fitted maximal effect; nearly all actives have a fitted effect of over 40% in size
# How it was run: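 Readings come from a luciferase reporter: DPX-2 cells, which are HepG2 cotransfected with PXR and a CYP3A4-promoter construct, were exposed to test compounds for 24 h at 37C before One-Glo detection.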
# [12] = target: Nuclear receptor subfamily 1 group I member 2 (Homo sapiens) (UniProt O75469); test: Human pregnane X receptor (PXR) activation by small molecules, qHTS assay (AID 1346985); further: potency means the concentration at half of the fitted maximal effect; nearly all actives have a fitted effect of over 40% in size
# How it was run: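 DPX-2 cells (HepG2 co-transfected with a PXR response element and a CYP3A4-promoter luciferase construct) were seeded at 2,000 per well, rested 5 hr at 37C, then exposed to DMSO-dissolved compounds for 24 hr. Activation was read as luciferase luminescence.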
structure (smiles),measurement,setting,value
CC(=O)c1ccc2c(c1)[C@H](NC(=O)c1ccc(F)cc1)[C@@H](O)C(C)(C)O2,Potency,[1],inactive
same,Potency,[2],inactive
same,Potency,[3],18.8 µM (active)
same,Potency,[4],inactive
same,Potency,[5],33.5 µM (active)
same,Potency,[6],33.5 µM (active)
same,Potency,[7],inactive
same,Potency,[8],29.9 µM (active)
N#Cc1c(F)cccc1F,Potency,[1],inactive
same,Potency,[9],inactive
same,Potency,[3],inactive
same,Potency,[4],inactive
same,Potency,[5],inactive
same,Potency,[7],inactive
same,Potency,[8],inactive
CC(=O)CC(=O)c1ccccc1,Potency,[1],inactive
same,Potency,[9],inactive
same,Potency,[4],31.9 µM (active)
same,Potency,[5],35.8 µM (active)
same,Potency,[6],40.2 µM (active)
same,Potency,[7],inactive
same,Potency,[8],63.7 µM (active)
O=C1Nc2cc(Cl)ccc2Oc2ccccc21,Potency,[1],inactive
same,Potency,[2],inactive
same,Potency,[3],inactive
same,Potency,[4],15.5 µM (active)
same,Potency,[6],1.95 µM (active)
same,Potency,[7],inactive
same,Potency,[8],inactive
N[C@H]1C(O)O[C@H](CO)[C@H](O)[C@@H]1O (stereo not given in full),Potency,[1],inactive
same,Potency,[9],inactive
same,Potency,[3],inactive
same,Potency,[4],inactive
same,Potency,[5],inactive
same,Potency,[6],inactive
same,Potency,[8],inactive
CCC(C)N(C)C(=O)c1cc2ccccc2c(-c2ccccc2Cl)n1 (stereo not given),Potency,[1],inactive
same,Potency,[2],0.498 µM (active)
same,Potency,[3],inactive
same,Potency,[5],20.5 µM (active)
same,Potency,[6],inactive
same,Potency,[7],inactive
CCOC(=O)C1=C(C)NC(C)=C(C(=O)OC)C1c1cccc([N+](=O)[O-])c1 (stereo not given),Potency,[1],inactive
same,Potency,[9],inactive
same,Potency,[3],inactive
same,Potency,[4],1.55 µM (active)
same,Potency,[5],0.977 µM (active)
same,Potency,[6],inactive
same,Potency,[7],inactive
Cc1ccc(O)c([C@H](CCN(C(C)C)C(C)C)c2ccccc2)c1,Potency,[1],inactive
same,max activation,[10],2.91%
same,Potency,[3],3.09 µM (active)
same,Potency,[4],24.5 µM (active)
same,Potency,[6],inactive
O=C(Cl)c1ccc([N+](=O)[O-])cc1,Potency,[1],inactive
same,Potency,[2],5.35 µM (active)
same,Potency,[4],inactive
same,Potency,[5],inactive
same,Potency,[6],55.4 µM (active)
same,Potency,[7],inactive
same,Potency,[8],inactive
O=S1(=O)N=C(O)c2ccccc21,Potency,[1],inactive
same,Potency,[7],inactive
NCCCOCCOCCOCCCN,Potency,[1],inactive
same,Potency,[9],inactive
same,Potency,[3],20 µM (active)
same,Potency,[7],inactive
same,Potency,[8],inactive
CCCCCCCCCC=O,Potency,[1],inactive
same,Potency,[2],inactive
same,Potency,[3],inactive
same,Potency,[4],inactive
same,Potency,[7],inactive
same,Potency,[8],inactive
O=C(NS(=O)(=O)/C=C/c1cccs1)c1ccc(F)cc1Br,Potency,[1],inactive
same,Potency,[2],30.6 µM (active)
same,Potency,[3],inactive
same,Potency,[5],7.1 µM (active)
same,Potency,[6],inactive
same,Potency,[7],inactive
same,Potency,[8],inactive
COCCCCCCCCOCCC[Si](C)(O[Si](C)(C)C)O[Si](C)(C)C,Potency,[1],inactive
same,Potency,[2],12.2 µM (active)
same,Potency,[3],inactive
same,Potency,[4],56.4 µM (active)
same,Potency,[5],35.6 µM (active)
same,Potency,[8],3.56 µM (active)
C=CC(=O)OCCOC(=O)CCC(=O)O,Potency,[1],inactive
same,Potency,[2],inactive
same,Potency,[3],inactive
same,Potency,[4],inactive
same,Potency,[5],inactive
same,Potency,[7],inactive
same,Potency,[8],31.7 µM (active)
CC(C)(C)c1ccc(OCC2CO2)cc1 (stereo not given),Potency,[1],inactive
same,Potency,[2],35.1 µM (active)
same,Potency,[4],64.6 µM (active)
same,Potency,[5],72.4 µM (active)
same,Potency,[7],inactive
same,Potency,[8],inactive
O=C(CCN1CCN2CCCC2C1)N1c2ccccc2Sc2ccc(Cl)cc21 (stereo not given),caspase-3/7 activation,[1],0.894% [at 19 µM]
same,max activation,[10],3.92%
same,Potency,[11],12.6 µM (active)
same,Potency,[12],12.6 µM (active)
same,Potency,[3],6.74 µM (active)
same,"activity change, negative = inhibition",[4],-4.46% [at 23.6 µM]
same,"activity change, negative = inhibition",[5],11.9% [at 23.6 µM]
same,"activity change, negative = inhibition",[6],-23.8% [at 23.6 µM]
O=C(O)c1cccc(N(Cc2cccnc2)c2ccc(OC(F)F)c(OC(F)F)c2)c1,Potency,[1],inactive
same,Potency,[2],43.3 µM (active)
same,Potency,[4],35.6 µM (active)
same,Potency,[5],25.2 µM (active)
same,Potency,[7],inactive
same,Potency,[8],inactive
CCCCCc1ccc(N)cc1,Potency,[1],inactive
same,Potency,[9],inactive
same,Potency,[3],31.7 µM (active)
same,Potency,[4],6.33 µM (active)
same,Potency,[5],28.3 µM (active)
same,Potency,[6],28.3 µM (active)
same,Potency,[7],inactive
same,Potency,[8],31.7 µM (active)
CC(C)(C)c1cc(CO)cc(C(C)(C)C)c1O,Potency,[1],inactive
same,Potency,[9],inactive
same,Potency,[3],72.4 µM (active)
same,Potency,[4],25.7 µM (active)
same,Potency,[5],32.3 µM (active)
same,Potency,[6],inactive
same,Potency,[7],inactive
same,Potency,[8],36.3 µM (active)
